Laboratory results published in ChEMBL document CHEMBL4513216, “Probing the Open Global Health Chemical Diversity Library for Multistage-Active Starting Points for Next-Generation Antimalarials” (ACS Infect Dis, 2020).
The campaign covered roughly 68,000 compounds. About 2,700 (4%) showed an effect of 50% or more. The sample as a whole holds a higher share of strong results than the screen did.

The compounds below were run on Plasmodium berghei (assay: Screen against P. berghei liver stage (PbLuc), transformed with Luciferase, at 2uM). Details: tested at 2 uM.
Format: functional, HepG2

| Structure (SMILES) | INHIBITION [%] |
| --- | --- |
| Cc1ccsc1C(=O)NC1CCN(c2cnn(C)c2)C1=O (stereo unspecified) | 20.14 |
| COCC(=O)N1CCC(C(=O)Nc2ccc(C(C)=O)cc2)CC1 | 10.64 |
| COc1ccc2c(c1)CCCN2Cc1nc2c(cnn2C)c(=O)[nH]1 | -70.71 |
| CCN(CC)C(CNC(=O)c1ccnc(N(C)C)c1)c1ccsc1 (stereo unspecified) | 86.89 |
| CCOC(C)c1noc(CN(C)C(=O)c2ccncc2)n1 (stereo unspecified) | 20.14 |
| CCOc1cccc(C(=O)Nc2ccn(CC)n2)c1 | 6.64 |
| CN(C)c1ccc(CNCc2cnc(N3CCOCC3)nc2)cn1 | -160.54 |
| COCCC(=O)N1CCCC1c1nccc(C)n1 (stereo unspecified) | -17.21 |
| CC1=C(C#N)C(=O)N(C)C(=O)/C1=C\C1=Cc2ccccc2OC1 | 53.81 |
| CS(=O)(=O)N1CCCn2nc(CNc3ncccn3)cc2C1 | 51.19 |
| c1ccc(-c2nc(CN3CCCC(Cn4cncn4)C3)cs2)cc1 (stereo unspecified) | -37.28 |
| O=C(c1c(F)cc(Br)cc1F)N1CCc2cnccc21 | -62.99 |
| Cc1nc(C)n(C2CCCN(C(=O)c3ccc4c(c3)COC4)C2)n1 (stereo unspecified) | 2.08 |
| CCc1nnsc1C(=O)N1CCCC1c1c(C)nn(C)c1OC (stereo unspecified) | -12.75 |
| Cc1ccc(Oc2c(F)cccc2OC[C@@H](N)CC(C)C)cc1 | 16.01 |
| CCS(=O)(=O)c1ccc2oc([C@H]3CCN(Cc4ccccc4)C3)nc2c1 | 55.66 |
| CSC1(CNC(=O)NC(C)Cc2cccc(F)c2)CCOCC1 (stereo unspecified) | 16.49 |
| CC(CCNC(=O)NCCNc1cnccn1)c1ccccc1 (stereo unspecified) | -24.05 |
| COc1cccc2c1OCC(CNC(=O)Cc1cnccn1)C2 (stereo unspecified) | -20.89 |
| CN1CCC(N(C)C[C@H]2CC[C@@H](Cc3cccc(O)c3)O2)CC1 | -66.38 |
| Cc1ccc(C)c(NC(=O)c2coc(C)n2)c1 | 48.68 |
| Cc1ccn(CC(=O)NCCCOc2ccccc2F)c(=O)c1 | 15.2 |
| COCc1ncc(-c2nccn2CCN(C)C)cn1 | -24.39 |
| O=C1CC2(CCSC2)C(=O)N1Cc1coc(-c2ccc(F)cc2)n1 (stereo unspecified) | -12.34 |
| Cc1nnc(N2CC[C@H]3C[C@@H](C(=O)NC4CCCC4)O[C@H]3C2)s1 | -21.74 |
| Clc1cnccc1N1CCCOCC1 | -149.33 |

| Structure (SMILES) | INHIBITION [%] |
| --- | --- |
| c1cc(CNCC2OCCc3cn(CC4CCOCC4)nc32)ccn1 (stereo unspecified) | -66.93 |
| COc1ccc(CCCN2C(=O)O[C@@H]3CN(C4CCOCC4)C[C@@H]32)cc1 | 51.81 |
| CCOc1ccccc1C(=O)N1CCCC1c1ncc2c(n1)CCNC2 (stereo unspecified) | -2.7 |
| NC1CCCCN(Cc2cc(-c3ccccc3OC(F)(F)F)no2)C1 (stereo unspecified) | 28.63 |
| Cc1cnn(CC2CN(Cc3nc(-c4ccccn4)no3)CCO2)c1 (stereo unspecified) | -5.09 |
| CC(C)(CN1CCC(Cc2ccc(C(=O)O)cc2)C1)N1CCOCC1 (stereo unspecified) | 52.01 |
| OC1(Cn2ccc3ncccc32)CCN(Cc2ccccn2)CC1 | 7.86 |
| O=c1ccc(-c2cccs2)nn1CN1CCOC(c2ccccc2)C1 (stereo unspecified) | -30.87 |
| O=C(NCc1ccccc1)[C@H]1C[C@H]2CN(S(=O)(=O)C3CC3)C[C@@H]1O2 | 14.94 |
| COCCN1C[C@@H]2[C@@H](OC)CCN(Cc3ccsc3)[C@@H]2C1 | 20.91 |
| COc1ccc(-c2nc3c([nH]2)CCCNC3=O)cc1OC | 75.76 |
| CN(CCc1ccccn1)c1cc(N2CCCCC2)ncn1 | 26.74 |
| CNC(=O)C(C)(C)NC(=O)c1cc(COc2cccc(C(C)=O)c2)[nH]n1 | -8.74 |
| CN(C)CC(=O)N1CCC2(CC(=O)N(c3cccc(C#N)c3)C2)C1 (stereo unspecified) | -3.08 |
| Cc1noc(CCNS(=O)(=O)N2CCCC2c2ccco2)n1 (stereo unspecified) | 51.76 |
| CC(C)C[C@@H](CO)n1cc(-c2cnc(-c3ccco3)nc2)nn1 | -39.9 |
| COC1(CNC(=O)c2ccc(Cl)c(Cl)c2)CCSC1 (stereo unspecified) | -26.56 |
| COCCN1CCC(CNC(=O)C2(c3ccccc3)CCC2)C1 (stereo unspecified) | -1.02 |
| Cc1csc(CN(CC2CCCO2)C(=O)c2cccnc2C)n1 (stereo unspecified) | -5.92 |
| Cc1nc(C)n(CC2CN(CCc3ccncc3)CCO2)n1 (stereo unspecified) | 70.27 |
| CCCNC(c1cccnc1)c1ccc(F)cc1F (stereo unspecified) | -3.32 |
| O=C(Nc1ccc2c(c1)OCO2)N1CCN(CCn2ccnc2)CC1 | 58.59 |
| COC[C@@H]1CCC[C@@]12CN(Cc1ccco1)CCO2 | 18.4 |
| COCCNc1ncc(-c2cccc(F)c2)c(-c2nccn2C)n1 | 27.12 |
| Cc1ccc(CC(=O)N2Cc3nccn3CC(Cn3cccn3)C2)cc1 (stereo unspecified) | -8.05 |
